Among the test systems are HCT-15 colon; HT29 colon; SNB-75 CNS; SNB-19 CNS; U251 CNS; PC-3 prostate; SK-MEL-5 melanoma; UACC-62 melanoma; SK-MEL-28 melanoma.
Holding throughout (experiment): NCI-60 one-dose screen, 48 h (100 = growth as untreated, 0 = no growth, -100 = all killed)
What all share (details): 10 µM unless noted

Each structure is given as a SMILES string. This is part of a sample that, as a whole, favours compounds with a hit. Of some 83,000 tested, about 20% had one in any assay.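 Values shown are percent growth following 48 h exposure of cells in 96-well plates to a single concentration of compound; below 10 was considered active.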 A number with no mark means an inactive call. Calls of active or inactive are those of the source.

As to `CC1(C)C(=O)/C(=C\c2cccnc2)C[C@]2(C)[C@H]3CC[C@@H]4[C@@H](C(=O)/C=C/c5ccncc5)CC[C@@]4(C)[C@]3(C)CC[C@@H]12`, the growth in the experiment with HCT-15 colon is -36% (active); in the experiment with HT29 colon, 9.87% (active); in the experiment on SNB-75 CNS it was 62.6%; in the experiment with SNB-19 CNS it was 15.1%; with U251 CNS, -7.74% (active); with PC-3 prostate it was 19.5%. In addition, the growth in the experiment with SK-MEL-5 melanoma is -10.9% (active); in the experiment with UACC-62 melanoma, -26.7% (active); in the experiment with SK-MEL-28 melanoma, 26.7%.
For the compound `Cc1ccc2[nH]cc(-c3nc(-c4cn(C)c5ncccc45)cs3)c2c1`, the growth in the experiment on HCT-15 colon was 83%; in the experiment with HT29 colon, 74.6%; with SNB-75 CNS it was 85%; in the experiment on SNB-19 CNS, 109%; in the experiment with U251 CNS, 94.8%; in the experiment with PC-3 prostate it was 57%. Moreover, the growth is 76.9% in the experiment on SK-MEL-5 melanoma, 79.3% with UACC-62 melanoma and 90.6% with SK-MEL-28 melanoma.
Turning to `O=C(N/N=C\c1c(O)ccc2ccccc12)C1CC1`, the growth with HCT-15 colon was 28.4%; with HT29 colon, 69.6%; in the experiment with SNB-75 CNS it was 53.8%; in the experiment with SNB-19 CNS, 54.9%; with U251 CNS, 35.6%; with PC-3 prostate it was 45.8%. Besides, the growth in the experiment on SK-MEL-5 melanoma is 53.1%; with UACC-62 melanoma, 25.2%; in the experiment with SK-MEL-28 melanoma, 69.7%.
For `C=C(C)[C@@H]1CC[C@]2(C(=O)OC)CC[C@]3(C)[C@H](CC[C@@H]4[C@@](C)(CC/C(N)=N/O)[C@H](C(=C)C)CC[C@]43C)[C@@H]12`, the growth in the experiment with HCT-15 colon was 102%; with HT29 colon, 99.1%; in the experiment with SNB-75 CNS, 95.4%; in the experiment with SNB-19 CNS, 95.9%; in the experiment with U251 CNS, 97.7%; with PC-3 prostate, 86.1%. Also, the growth is 94.2% in the experiment with SK-MEL-5 melanoma, 99.6% in the experiment with UACC-62 melanoma and 101% in the experiment with SK-MEL-28 melanoma.
As for `C[C@@H](Oc1ccc(C(=O)NS(=O)(=O)C(C)(C)C)cc1C(F)(F)F)c1ccc(Oc2ccccc2)cn1`, the growth was 23.8% with HCT-15 colon; 34.6% in the experiment on HT29 colon; -9.43% (active) in the experiment on SNB-75 CNS; 20% with SNB-19 CNS; 25.6% in the experiment on U251 CNS; 47.5% with PC-3 prostate. The growth was 23.2% in the experiment on SK-MEL-5 melanoma, 18% in the experiment with UACC-62 melanoma and 47.1% in the experiment with SK-MEL-28 melanoma.
As for `C#CCn1c(C)cc(C)c(C#N)c1=O`, the growth in the experiment on HCT-15 colon was 105%; in the experiment with HT29 colon, 120%; in the experiment on SNB-75 CNS it was 103%; in the experiment with SNB-19 CNS it was 95.4%; in the experiment on U251 CNS, 100%; with PC-3 prostate it was 104%. Besides, the growth was 104% with SK-MEL-5 melanoma, 99% in the experiment on UACC-62 melanoma and 109% in the experiment on SK-MEL-28 melanoma.
`C#CCN=C[C@]12CC[C@@H](C(=C)C)[C@@H]1[C@H]1CC[C@@H]3[C@@]4(C)CCC(=O)C(C)(C)[C@@H]4CC[C@@]3(C)[C@]1(C)CC2`: the growth was 53.2% in the experiment with HCT-15 colon; 55.7% in the experiment on HT29 colon; 120% in the experiment with SNB-75 CNS; 79% with SNB-19 CNS; 62.1% in the experiment on U251 CNS; 24.5% in the experiment with PC-3 prostate. For the same compound, the figures for the growth with SK-MEL-5 melanoma, with UACC-62 melanoma and with SK-MEL-28 melanoma were 25.3%, 37.7% and 81.6%, respectively.
Take `COc1ccc(-c2c(-c3nc4ccc(N5CCOCC5)cc4[nH]3)[nH]c(C)c2C(C)=O)cc1`: the growth was 3.79% (active) with HCT-15 colon; 20.8% with HT29 colon; 1.76% (active) in the experiment on SNB-75 CNS; 39.7% in the experiment on SNB-19 CNS; 54.3% with U251 CNS; 48.7% in the experiment with PC-3 prostate. Besides, the figures for the growth in the experiment with SK-MEL-5 melanoma, in the experiment on UACC-62 melanoma and in the experiment with SK-MEL-28 melanoma were 22.2%, 15.7% and 45.8%, respectively.
As to `CC(=O)N1N=C(c2ccc(C)cc2)CC1c1ccc(Oc2ccc(Br)cc2)cc1` (configuration not stated), the growth with HCT-15 colon is 80.4%; in the experiment with HT29 colon, 79%; in the experiment on SNB-75 CNS, 73.7%; in the experiment with SNB-19 CNS, 84.9%; in the experiment with U251 CNS, 75.3%; in the experiment on PC-3 prostate, 87%. Also, the growth is 91.7% in the experiment with SK-MEL-5 melanoma, 64.4% in the experiment on UACC-62 melanoma and 105% with SK-MEL-28 melanoma.
On to `CC(C)c1cc(C(=O)O)c(O)c(C(C)C)c1.CC(C)c1cc(C(=O)O)c(O)c(C(C)C)c1.[Mn]`, for which the growth in the experiment on HCT-15 colon is 108%; in the experiment with HT29 colon, 119%; with SNB-75 CNS, 106%; in the experiment on SNB-19 CNS, 91.6%; in the experiment on U251 CNS it was 98.3%; in the experiment on PC-3 prostate, 98.2%. Moreover, the growth in the experiment on SK-MEL-5 melanoma is 94.3%; with UACC-62 melanoma it was 94.9%; with SK-MEL-28 melanoma it was 113%.
With `CCOc1ccc(NC(=O)c2ccoc2COc2ccccc2)cc1`, the growth was 101% with HCT-15 colon; 107% in the experiment on HT29 colon; 107% with SNB-75 CNS; 95.3% with SNB-19 CNS; 99.4% in the experiment on U251 CNS; 95.7% in the experiment with PC-3 prostate. In addition, the growth is 99.1% with SK-MEL-5 melanoma, 79.8% with UACC-62 melanoma and 101% in the experiment on SK-MEL-28 melanoma.
As for `CC[C@H](CC[C@@H](C)[C@H]1CC[C@H]2[C@@H]3/C(=C/c4cccnc4)C(=O)C4=CC(=O)CC[C@]4(C)[C@H]3CC[C@]12C)C(C)C`, the growth in the experiment on HCT-15 colon was 78.9%; in the experiment on HT29 colon it was 81.4%; with SNB-75 CNS, 110%; with SNB-19 CNS, 88.6%; with U251 CNS it was 0.689% (active); with PC-3 prostate, 66.7%. For the same compound, the growth is 79.8% in the experiment with SK-MEL-5 melanoma, 76.6% in the experiment with UACC-62 melanoma and 75.7% with SK-MEL-28 melanoma.
Turning to `COc1ccc(OC)c(-c2c(C#N)c(-c3ccco3)nc3c2c(-c2ccccc2)nn3-c2ccccc2)c1`, the growth with HCT-15 colon is 96.9%; in the experiment with HT29 colon, 105%; with SNB-75 CNS, 84.5%; in the experiment on SNB-19 CNS, 93.3%; with U251 CNS, 103%; in the experiment with PC-3 prostate, 83.7%. The growth is 97% in the experiment on SK-MEL-5 melanoma, 76.6% with UACC-62 melanoma and 106% in the experiment with SK-MEL-28 melanoma.

(Values after PubChem BioAssay (NCI).)
